High-throughput results (PubChem)
Pf growth 96h: inhibits malaria parasite growth, 96 h | Potency, µM (highest dose often 28.7 µM), actives largely listed as inhibitors | actives 6.9% (n = 320,000) | P. falciparum luciferase reporter growth, 96 h
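96 h incubation, 37 C, 5% CO2, of luciferase-reporter P. falciparum-infected RBCs (2% hematocrit, 0.05% parasitemia final) with test compounds; endpoint luminescence.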
Shiga inhibitor: Shiga toxin inhibition | Vero cells, Shiga toxin protein synthesis inhibition reporter | inhibition, % at 38.7 µM | actives 9.2% (n = 290,000) | AID 2315; in the data active means inhibition mostly above about 28%, no sharp cut-off; inactive means mostly below about 43%
Pf growth 48h: inhibits P. falciparum growth in the first generation, 48 h. P. falciparum luciferase growth in erythrocytes, 48 h. Potency, µM (top dose mostly 28.7 µM), actives largely listed as inhibitors. actives 5.9% (n = 310,000). AID 504832
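Read-out is firefly luciferase luminescence from an integrated reporter in P. falciparum, so falling signal marks reduced parasite growth. Infected erythrocytes were at 2% hematocrit and 0.1% parasitemia (final) in Albumax-supplemented RPMI 1640.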
LmPK inhibitor: inhibitors of Leishmania mexicana pyruvate kinase | AID 1721 | purified LmPK, Kinase-Glo ATP luminescence, 1 h | Q27686 | Potency, µM (highest dose often 57.5 µM), most hits filed as inhibitors | actives 0.37% (n = 290,000)
Target sequence (Q27686 whole entry, looked up): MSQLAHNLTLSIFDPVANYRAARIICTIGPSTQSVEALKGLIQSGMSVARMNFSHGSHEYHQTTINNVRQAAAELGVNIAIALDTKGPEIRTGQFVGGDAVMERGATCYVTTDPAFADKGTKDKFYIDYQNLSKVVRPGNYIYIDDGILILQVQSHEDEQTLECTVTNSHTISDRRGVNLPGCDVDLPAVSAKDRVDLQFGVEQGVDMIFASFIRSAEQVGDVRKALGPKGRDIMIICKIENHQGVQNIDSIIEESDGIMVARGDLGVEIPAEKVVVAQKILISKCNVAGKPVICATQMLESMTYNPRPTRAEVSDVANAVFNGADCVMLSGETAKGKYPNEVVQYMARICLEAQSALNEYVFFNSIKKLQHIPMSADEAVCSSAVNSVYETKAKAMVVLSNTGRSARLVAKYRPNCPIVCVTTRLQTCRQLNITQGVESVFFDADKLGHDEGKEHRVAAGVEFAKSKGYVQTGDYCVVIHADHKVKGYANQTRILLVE
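In 50 mM imidazole pH 7.2 with 7 mM MgCl2, LmPK (0.1 nM) turned over PEP (0.5 mM) and ADP (0.1 mM) for 1 h at room temperature. Luciferase read-out of ATP.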
CHX counter: affects cycloheximide protein synthesis inhibition readout, counter-screen; cell reporter, cycloheximide protein synthesis inhibition counterscreen; actives 12% (n = 300,000); max response, %; in the data active means max response mostly above about 13%, no sharp cut-off; inactive means mostly below about 14%; further: read at 38.3 µM for the half of the compounds with a filed dose
Large screens that a line does not name were inactive; ! = not active in a repeat. The list is not random: actives were taken first. Their share in the collection is about 22%. Unless noted, the call rests on the fitted dose curve; in most records, active means well fitted inhibition curve with a large enough effect; inconclusive means small, poorly fitted or top-dose-only effect, or another doubt; inactive means no such curve, though single readings can be large or run the other way.

Fc1ccc(/C=N/n2cnn(Cc3ccccc3Cl)c2=S)cc1	none
Cn1nccc1C(=O)N1CCN(S(=O)(=O)c2ccc(Br)s2)CC1	none
CC1(C)Cc2c(cnn2-c2ccc(F)cc2)C(NC(=O)c2ccc(=O)oc2)C1 (stereo not drawn)	Pf growth 96h inconclusive, Pf growth 48h inconclusive, CHX counter 22.4
CCCC(=O)Nc1cc(C)c2c(=O)oc3ccccc3c2n1	none
CC(Oc1ccc2cc(-c3ccccc3)c(=O)oc2c1)C(=O)NCC1CCC(C(=O)O)CC1 (stereo not drawn)	none
COCCn1nnnc1C(c1ccc(OC)cc1)N1CCN(C(=O)c2ccco2)CC1 (stereo not drawn)	Pf growth 96h inconclusive
c1ccc(CCNc2ncnc3sccc23)nc1	Shiga inhibitor 73.0, CHX counter 35.1
Cn1ncc(Cl)c1C(=O)Nc1ccc2c(c1)CCC2	Shiga inhibitor 77, CHX counter 44
COc1cccc(C(=O)n2c(SC)nc3cc4c(cc32)OCCO4)c1	CHX counter 17
Oc1c(C(Nc2nc3ccccc3s2)c2ccco2)ccc2cccnc12 (stereo not drawn)	Pf growth 96h inconclusive, Pf growth 48h 0.1µM
CCCCN(C(=O)Cc1ccc(S(=O)(=O)N2CCOCC2)s1)c1c(N)n(CC(C)C)c(=O)[nH]c1=O	none (no result: Shiga inhibitor, LmPK inhibitor, CHX counter)
COc1ccc(-n2c(=O)c3ccccc3n(CC(=O)NC3CCCCC3)c2=O)cc1	Pf growth 96h inconclusive
CSCCC(NC(=O)C12CC3CC(CC(C3)C1)C2)C(=O)OCC(=O)c1ccc(C)cc1 (stereo not drawn)	Pf growth 96h 0.33µM
CCCOc1cccc(C(=O)NCCNC(=O)c2ccc(C)nc2)c1	none
FC(F)(F)c1nnc2c(Sc3ccccn3)nc3ccccc3n12	Shiga inhibitor 111.1, Pf growth 48h 9.28µM, CHX counter 22.5
Cc1ccc2nc(-c3cc(N)cc(N)c3)oc2c1	LmPK inhibitor inconclusive, CHX counter 16.6
COc1ccc(CN(C)C(C)C(=O)Nc2cccc3ccccc23)cc1 (stereo not drawn)	Pf growth 96h inconclusive, Pf growth 48h inconclusive
Cc1ccc2nc(Br)c3c(c2c1)OC(CBr)C3 (stereo not drawn)	Pf growth 96h inconclusive
Cc1ccccc1NC(=O)c1ccc(Cl)c(NC(=O)c2ccncc2)c1	Pf growth 96h inconclusive
COc1ccc(NC(=S)NC(=O)c2ccccc2Cl)cc1	Pf growth 96h inconclusive, Shiga inhibitor 96.3, CHX counter 38.2
O=C(COC(=O)c1ccc(O)cc1)NCc1ccc2c(c1)OCO2	Pf growth 96h inconclusive
CC(C)c1ccc([N+](=O)[O-])cc1S(=O)(=O)N1CCN(C)CC1	Pf growth 48h inconclusive
CC(C)c1cc2c(c(O)c1O)[C@@]13CCCC(C)(C)C1CC2OC3=O (stereo partly drawn)	Pf growth 96h inconclusive, Pf growth 48h inconclusive, LmPK inhibitor 15.8µM
COc1ccc(C(=O)N/N=C\c2ccoc2)cc1	Pf growth 96h 4.7µM
O=C(Cn1nc(CNc2ccc(Cl)cc2)[n+]2c1CCCCC2)c1ccc(Br)cc1	Pf growth 96h inconclusive, Pf growth 48h 0.93µM
COc1cccc(OC)c1C(=O)N1CCNCC1	Pf growth 96h inconclusive (no result: Shiga inhibitor)
O=c1cc(CNc2cc(Cl)ccc2Cl)nc2sccn12	CHX counter 29
COc1ccccc1N(CC(O)CN1CCOCC1)S(=O)(=O)c1ccccc1 (stereo not drawn)	none
CCCCN(C(=O)Nc1ccc(OCC)cc1)C1CCN(C(C)=O)CC1	none
Cc1ccc(C(O)(C(=O)NNc2ccc3ccccc3n2)c2ccc(C)cc2)cc1	Pf growth 96h inconclusive, Pf growth 48h inconclusive, CHX counter 13.0!
CCCCNC(=O)c1onc(CSc2ccccc2CC)c1C(=O)O	Pf growth 96h inconclusive, Pf growth 48h inconclusive
Cc1cc(/C=C2/NC(=O)NC2=O)c(C)n1C	Pf growth 96h 4.65µM
CSc1nnc(-c2sccc2-n2cccc2)o1	Pf growth 96h inconclusive, Pf growth 48h inconclusive
CCOc1ccc(CCNC(=O)CCc2c(C)nc3ncnn3c2C)cc1OCC	Pf growth 96h 5.9µM, Pf growth 48h inconclusive
O=C(O)CCC(=O)Nc1ccccc1C(=O)NCc1ccccc1	none
Cc1oc(-c2cc3c(cc2Cl)OCO3)nc1CN1CCCC(C(=O)N2CCOCC2)C1 (stereo not drawn)	Pf growth 96h inconclusive
O=c1oc2c(CN3CCOCC3)c(O)ccc2c2ccccc12	Pf growth 96h inconclusive, Pf growth 48h inconclusive, CHX counter 44
COc1cccc(OCc2ccc(C(=O)NCC3CCCO3)cc2)c1 (stereo not drawn)	Shiga inhibitor 36.6, CHX counter 27.8
CC(=O)NC1=NN(C(C)=O)C(C)(c2ccco2)S1 (stereo not drawn)	Shiga inhibitor 58.9, Pf growth 48h inconclusive, CHX counter 43.3
CSc1ncccc1C(=O)N(C)CC(=O)Nc1cccc(F)c1	none
CCOc1cccc(/C=N/Nc2nc(N3CCCC3)nc(N3CCCC3)n2)c1O	Pf growth 48h 0.83µM
Cn1c(=O)n(Cc2ccc(Cl)cc2)c(=O)c2c1nc1n2CCN1Cc1ccco1	Pf growth 96h 13.1µM, Pf growth 48h inconclusive
CCN1C(=O)S/C(=C/c2ccsc2)C1=O	none (no result: Pf growth 96h)
CCN(CC)CCNC(=O)CCn1c(=S)[nH]c2cc3c(cc2c1=O)OCO3	none
O=S(=O)(N/N=C\C=C\c1ccccc1)c1ccc(Br)cc1	Pf growth 48h inconclusive
CC(C)CCC(O)(c1ccccc1)C(CN1CCOCC1)c1ccccc1 (stereo not drawn)	Pf growth 48h 2.9µM
O=C(CCc1nnc(CCCc2ccccc2)o1)N1CCCCCC1	Shiga inhibitor 87, CHX counter 32
CCN(C(=O)CSc1nnc(SC(C)C)s1)C1CCS(=O)(=O)C1 (stereo not drawn)	Pf growth 96h inconclusive (no result: Shiga inhibitor, LmPK inhibitor, CHX counter)
CCOC(=O)c1ccc(NC(=S)N2CCSC2c2ccc(OC)cc2)cc1 (stereo not drawn)	Shiga inhibitor 23.4, CHX counter 26.0
CCN1CCN(CCCNC(=O)c2cc3cc4ccc(OC)cc4nc3o2)CC1	Pf growth 48h 13µM
Cc1ccc(NC(=O)COc2cccc3ccccc23)c(O)c1	Pf growth 96h 4.7µM, Pf growth 48h 5.2µM (no result: Shiga inhibitor, LmPK inhibitor, CHX counter)
Cc1cnc(C(=O)Nc2ccc(F)c(F)c2)cn1	Shiga inhibitor 55, CHX counter 21
O=C(O)c1ccccc1C(=O)Nc1ccccn1	none
COc1ccc(/C=N\NC(=O)C2COc3ccccc3O2)cc1O (stereo not drawn)	Shiga inhibitor 62, CHX counter 20
O=C(Nc1ccc2c(c1)OCO2)O[C@@H]1C[C@H]2CCCC(=O)N3CC[C@@H](C1)[C@@H]23	none
Cc1ccsc1/C=C/C(=O)O	none
CN(C)S(=O)(=O)Oc1cccc(C(=O)Nc2ccccc2Cl)c1	Shiga inhibitor 92.9, CHX counter 40.6
